Compound activity from PubChem BioAssay.
CD40 NFkB inh: CD40 pathway inhibition in BL2 cells; inhibition, % at 10 µM; BL2 NF-kB luciferase reporter, CD40L-induced, 4 h; AID 1053188; actives 0.94% (n = 83,000);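 active = mean inhibition of at least 50% with a set share of replicates also reaching that level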;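 note: 0% = neutral control wells and 100% = IKK inhibitor VII at 50 µM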
* marks the source's active call; other numbers are inactive results; + = active, no number; [ ] = dose if it differs, or a comment. The entries come from a sample that favours hits as a whole.

SMILES | CD40 NFkB inh
CC12CN3CC(C)(CN(C1)C3c1ccc([N+](=O)[O-])o1)C2 (stereo not given) | -5
Cn1c(SC/C=C/c2ccccc2)nnc1-c1cccnc1 | 5
COC(=O)c1cc(-c2ccc(C)o2)nc2ccccc12 | -37
COc1ccc(C[C@@H]2CCn3nncc3COCCCNC2=O)cc1 | -7[25 µM]
COc1ccc(NC(=O)Nc2ccc3c(c2)C(=O)N([C@@H](C)CO)C[C@@H](C)[C@H](CN(C)Cc2ccc(C(F)(F)F)cc2)OCCCC[C@@H](C)O3)cc1 | 7
Cc1cc(C)c2c(c1)SC1=NC(c3ccccc3)(C(F)(F)F)NC(=O)N12 (stereo not given) | 50*
O=C(C[C@H]1C[C@@H]2c3cc(NC(=O)Nc4ccccc4F)ccc3O[C@@H]2[C@H](CO)O1)NCc1ccc2c(c1)OCO2 | -9[25 µM]
C[C@@H]1CN([C@H](C)CO)C(=O)c2ccccc2-c2ccccc2CO[C@H]1CN(C)S(=O)(=O)c1cccs1 | -20[25 µM]
C[C@H]1CN(C)C(=O)c2cc(N(C)C)ccc2O[C@@H]1CN(C)C | -41
CC(C)NC(=O)N(C)C[C@@H]1Oc2ccccc2C(=O)N(C)C[C@H]1C | 6
COc1cc(C=CC(=O)c2cc(OC)c(OC)c(OC)c2)cc(OC)c1OC | 65*
C[C@H](CO)N1C[C@H](C)[C@H](CN(C)C(=O)Nc2ccc3c(c2)OCO3)Oc2c(NC(=O)c3nc4ccccc4s3)cccc2C1=O | 1[25 µM]
COc1cccc(S(=O)(=O)N(C)C[C@@H]2OCc3ccccc3-c3c(n(C)c4ccccc34)C(=O)N([C@H](C)CO)C[C@@H]2C)c1 | 62*[25 µM]
CC(C)(C)NC(=O)/C=C/c1cccs1 | -12
CCCN1[C@H](C(=O)NCCc2cn(C)cn2)[C@@H](CO)[C@@H]2Cn3c(ccc(-c4ccccc4)c3=O)[C@@H]21 | 1[25 µM]
Nc1nc(=O)c2ccccc2s1 | 51*
O=C(Nc1ccc2c(c1)[C@@H]1C[C@H](CC(=O)N3CCOCC3)O[C@@H](CO)[C@@H]1O2)Nc1ccccc1F | -15[25 µM]
O=C(Nc1ccc(S(=O)(=O)N2CCCC2)cc1)c1ccc(OCC2CCCO2)cc1 (stereo not given) | 24
COc1ccc2[nH]c(=O)c(CN(Cc3cccs3)S(=O)(=O)c3cccc4nsnc34)cc2c1 | 55*
O=C1c2cccc3cccc(c23)C(=O)N1Cc1cccnc1 | 4
CSc1nnc(NC(=O)c2nc(S(=O)(=O)Cc3ccccc3)ncc2Cl)s1 | 102*
CC(=O)N(CC(C)C)C[C@H]1[C@@H](c2ccc(C3=CCCC3)cc2)[C@@H](CO)N1C(C)=O | -2[25 µM]
O=C(NCC1CC1)[C@@H]1[C@@H](CO)[C@@H]2Cn3c(ccc(-c4ccccc4F)c3=O)[C@H]1N2Cc1cncnc1 | -5[25 µM]
C1=C(CN2CCOCC2)COc2c1cccc2OCC1CNCCO1 (stereo not given) | 1[25 µM]
C[C@@H]1CN([C@H](C)CO)C(=O)c2c(c3ccccc3n2C)-c2ccccc2CO[C@@H]1CN(C)S(=O)(=O)c1ccccc1 | 8
SMILES | CD40 NFkB inh
CSCCC(NC(=O)OC(C)(C)C)C(=O)Oc1ccc2c(=O)c(-c3ccc4c(c3)OCCO4)coc2c1 (stereo not given) | -3
C[C@@H]1CC=CC[C@H](c2ccc3c(c2)OCO3)NC(=O)[C@H](C)N(C)C(=O)c2ccccc2O1 (mixture of isomers) | 14[25 µM]
O=C(Nc1ccc2c(c1)OCO2)N[C@@H]1CC[C@H](CCNC(=O)C2CCCC2)O[C@H]1CO | -1
CC(=O)Nc1ccc2c(c1)C(=O)N(C)C[C@@H](C)[C@@H](CN(C)S(C)(=O)=O)O2 | -6
Cc1ccc(S(=O)(=O)N(C)C[C@@H]2OCc3ccccc3-c3c(n(C)c4ccccc34)C(=O)N([C@@H](C)CO)C[C@H]2C)cc1 | 11
CC(=O)N1[C@H](CO)[C@H](c2ccccc2)[C@@H]1CN(C)S(=O)(=O)c1ccccc1 | -2[25 µM]
O=C1CCSc2ccc(Cl)cc2N1Cc1ccccc1 | 1
O=C(C1CCCC1)N1CC(=O)N2[C@H](C1)[C@@H](c1ccc(C#CCc3ccccc3)cc1)[C@@H]2CO | 51*
CCCC(C)Sc1nc2c([nH]1)c(=S)n(C)c(=O)n2C (stereo not given) | 93*
CC(=O)O[C@@H]1c2c(ccc3ccc(=O)oc23)OC(C)(C)[C@@H]1OC(=O)CC(C)C | 13[25 µM]
C[C@H](CO)N1C[C@H](C)[C@H](CN(C)CC2CCCCC2)OCCCC[C@H](C)Oc2ccc(NC(=O)Nc3ccc(C(F)(F)F)cc3)cc2C1=O | 76*[25 µM]
COc1ccccc1CN1[C@@H](CO)[C@@H]2c3ccccc3N(C(=O)C3CCCC3)C[C@@H]21 | 8
C[C@@H]1CN([C@H](C)CO)C(=O)c2cc(NC(=O)Cc3cn(C)c4ccccc34)ccc2O[C@@H]1CN(C)Cc1ccc2c(c1)OCO2 | -9[25 µM]
CN1C(=O)c2cc(NC(=O)c3ccc(C#N)cc3)ccc2OC[C@H]2O[C@@H](CC(=O)NC3Cc4ccccc4C3)CC[C@@H]21 | -25[25 µM]
COc1ccc(NC(=O)Nc2ccc3c(c2)C(=O)N([C@@H](C)CO)C[C@@H](C)[C@@H](CN(C)Cc2ccc(C(F)(F)F)cc2)OCCCC[C@@H](C)O3)cc1 | 1
COc1cccc(S(=O)(=O)N2[C@@H]3CNC[C@H]2C3c2ccc(/C=C/c3ccccc3)cc2)c1 (stereo not given in full) | -4[25 µM]
CC(C)C(Cl)=NOC(=O)Nc1ccc(S(N)(=O)=O)cc1 | 112*
CC(C)NC(=O)N1[C@@H]2CNC[C@H]1C2c1ccc(-c2ccc(C#N)cc2)cc1 (stereo not given in full) | -2
CC(=O)Nc1ccc(C=CC=Cc2cccc([N+](=O)[O-])c2)cc1 | -22
Cn1ncc2c(N3CCOCC3)ncnc21 | 7
Cc1ccc(CONC(=O)c2ccc([N+](=O)[O-])cc2)cc1 | -21
CN1c2ccc(-c3ccccc3F)cc2[C@H]2[C@H](CCN2S(=O)(=O)c2ccc(F)cc2)[C@@H]1CO | 1
O=C(C[C@H]1CC[C@H]2[C@@H](COC[C@@H](O)CN2C(=O)Nc2ccccc2)O1)NCc1ccccc1F | 0[25 µM]
Cc1nn2c(NCc3cccnc3)c3c(nc2c1-c1ccccc1)CCC3 | 13
C[C@@H]1CN([C@H](C)CO)C(=O)c2c(c3ccccc3n2C)-c2ccccc2CO[C@@H]1CN(C)S(=O)(=O)c1cccc(F)c1 | -8
SMILES | CD40 NFkB inh
O=C(C1CCOCC1)N1C[C@@H]2N[C@H](C1)C2c1ccc(/C=C/c2ccccc2)cc1 (stereo not given in full) | 40[25 µM]
COCC(=O)Nc1ccc2c(c1)[C@@H]1C[C@H](CC(=O)N3CCOCC3)O[C@H](CO)[C@@H]1O2 | -11[25 µM]
C[C@@H]1CN([C@H](C)CO)C(=O)c2cccc(NS(=O)(=O)c3ccc(Cl)cc3)c2O[C@@H]1CN(C)Cc1ccc(C(=O)Nc2ccccc2N)cc1 | +[25 µM]
COc1ccc(/C=N/NC(=O)c2nonc2C)cc1 | 64*
C[C@@H]1CN([C@H](C)CO)C(=O)c2c(c3ccccc3n2C)-c2ccccc2CO[C@@H]1CN(C)C(=O)Nc1ccccc1C(F)(F)F | 34[25 µM]
C[C@@H]1CN([C@H](C)CO)C(=O)Cc2cc(NS(=O)(=O)c3ccc(F)cc3)ccc2O[C@H]1CN(C)Cc1ccc(C(F)(F)F)cc1 | 56*
C[C@@H]1CN(C)C(=O)Cc2cc([N+](=O)[O-])ccc2O[C@H]1CN(C)C(=O)OC(C)(C)C | 5
COc1cccc(Nc2nc(C(N)COCc3ccccc3)cs2)n1 (stereo not given) | 6
N#C[C@@H]1[C@H](c2ccccc2-c2cccc(F)c2)[C@H](CO)N1C(=O)C1CCCC1 | 1
O=C(C[C@H]1C[C@H]2c3cc(NC(=O)Cc4ccncc4)ccc3O[C@H]2[C@H](CO)O1)NCCN1CCCCC1 | -6[25 µM]
COC(=O)[C@H]1[C@H](CO)[C@H]2Cn3c(ccc(-c4ccccc4OC)c3=O)[C@H]2N1CC1CCCC1 | 0
O=C(Nc1cccc(F)c1)N1C[C@@H]2N[C@H](C1)C2c1ccc(-c2ccccc2F)cc1 (stereo not given in full) | -1
C[C@@H]1CN(C)C(=O)c2cccnc2O[C@H]1CN(C)C | -3
C[C@@H]1CN([C@@H](C)CO)C(=O)c2c(c3ccccc3n2C)-c2ccccc2CO[C@H]1CN(C)Cc1ccc(Cl)c(Cl)c1 | -32[25 µM]
C[C@H](CO)N1C[C@H](C)[C@@H](CN(C)S(=O)(=O)c2cn(C)cn2)OCc2ccccc2-c2ccccc2C1=O | -6[25 µM]
O=C(C[C@H]1C[C@@H]2c3cc(NC(=O)C4CCOCC4)ccc3O[C@@H]2[C@@H](CO)O1)NCc1ccc(Oc2ccccc2)cc1 | -4[25 µM]
